ALR H2O2 inh: human ALR oxidase inhibition via reduced H2O2. inhibition, % (concentration not given with the values). AID 485317. 290,000 tested, 3.8% active. purified ALR, DTT oxidation, H2O2 HRP-luminol luminescence;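 active = mean replicate inhibition above about 79%, with every replicate also reaching it, limit read from the data; inconclusive = only one of the two criteria met; inactive = mean below limit and not every replicate reaching it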
Target sequence (P55789 whole entry, looked up): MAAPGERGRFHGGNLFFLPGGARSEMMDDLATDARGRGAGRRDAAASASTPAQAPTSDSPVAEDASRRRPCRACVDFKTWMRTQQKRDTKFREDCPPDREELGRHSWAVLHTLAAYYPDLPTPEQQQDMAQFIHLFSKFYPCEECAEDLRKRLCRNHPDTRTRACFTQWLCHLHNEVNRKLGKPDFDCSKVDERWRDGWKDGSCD
rCAG binder: molecules binding r(CAG) RNA repeats | inhibition, % at 3 µM | 370,000 tested, 1.3% active | r(CAG) RNA repeat, TO-PRO-1 dye displacement fluorescence | AID 651821;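 active = inhibition above the plate cutoff, the mean of all test compounds on that plate plus 3 SD, cut at about 35% in these data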;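 also: higher means more dye released from RNA so lower well fluorescence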
APOBEC3G inh: inhibitors of human APOBEC3G DNA deaminase; inhibition, % at 20 µM; recombinant A3G, ssDNA deamination FAM/TAMRA fluorescence; Q9HC16; 330,000 tested, 0.28% active; AID 493012;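 active = inhibition of at least 40% at 20 µM, with no more than 30% in the related APOBEC3A deaminase screen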
A3A deaminase: blocks human APOBEC3A ssDNA deamination; P31941; recombinant A3A, FAM/TAMRA ssDNA deamination fluorescence; inhibition, % at 20 µM; 330,000 tested, 0.41% active; AID 493011;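 active = at least 40% inhibition at 20 µM here, with at most 30% in a related deaminase screen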
PHOSPHO1 block: PHOSPHO1 (human) inhibition. AID 1565. 290,000 tested, 1.1% active. Q8TCT1. inhibition, % at 13.3 µM. recombinant PHOSPHO1, absorbance phosphatase assay; in the data active = inhibition above about 60%
Target sequence (Q8TCT1 whole entry, looked up): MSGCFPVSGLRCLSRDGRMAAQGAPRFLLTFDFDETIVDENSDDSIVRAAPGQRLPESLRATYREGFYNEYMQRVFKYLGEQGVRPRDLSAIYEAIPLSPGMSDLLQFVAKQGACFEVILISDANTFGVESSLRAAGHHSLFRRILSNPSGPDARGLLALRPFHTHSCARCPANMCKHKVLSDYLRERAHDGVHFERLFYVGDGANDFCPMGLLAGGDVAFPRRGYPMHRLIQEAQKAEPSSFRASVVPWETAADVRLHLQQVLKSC
aDG glyco up: alpha-DG glycosylation activation; activation, % at 10 µM; Pro5-aDG cells, alpha-DG glycosylation AlphaScreen (IIH6); 0% Pro5, 100% B10-LARGE cell signal; 360,000 tested, 0.22% active;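 active = activation of at least 8% versus controls, or a plate z-score of at least 8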;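 also: Pro5 are CHO cells carrying HIG-tagged alpha-DG that lacks glycosylation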
A3G conf: confirmation of human APOBEC3G DNA deaminase inhibitors; shares compounds with APOBEC3G inh; recombinant A3G ssDNA deaminase, UDG/FAM-TAMRA fluorescence; inhibition, % at 20 µM; 890 tested, 72% active; AID 493152;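 active = inhibition reaching a set limit in any replicate at 20 µM, the limit being 80% of the first screen's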
UDG ctr A3G: E. coli UDG inhibition in APOBEC3G counter-screen; shares compounds with APOBEC3G inh; UDG counterscreen, FAM/TAMRA oligo fluorescence; inhibition, % at 20 µM; 710 tested, under 10 active;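 active = compounds giving 40% or more inhibition at 20 µM in any one of the three replicates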;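 also: inhibitors lower the FAM signal released by uracil excision and alkaline cleavage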
Target sequence (P12295 whole entry, looked up): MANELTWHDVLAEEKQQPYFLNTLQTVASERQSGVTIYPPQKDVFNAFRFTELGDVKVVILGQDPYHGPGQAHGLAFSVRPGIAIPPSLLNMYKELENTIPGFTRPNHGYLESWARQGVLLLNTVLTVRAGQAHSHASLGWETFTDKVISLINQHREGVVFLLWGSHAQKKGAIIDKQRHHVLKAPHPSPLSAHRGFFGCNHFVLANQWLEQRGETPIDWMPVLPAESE
Large screens that a line does not name were inactive (follow-up assays come after a bar, where shown). This is a sample that favours compounds with a hit; in the whole collection about 5.4% have one here.

CCOC(=O)[C@]12CCCC=C1N(Cc1ccco1)C(=O)[C@H](CC(=O)NCCCN1CCCC1=O)C2	none (no result: ALR H2O2 inh, APOBEC3G inh, A3A deaminase, PHOSPHO1 block)
CC(C)OCCCNc1nc2c(cnn2C)c(=O)[nH]1	none (no result: ALR H2O2 inh, APOBEC3G inh, A3A deaminase, PHOSPHO1 block)
COc1ccc2c(C)cc(=S)[nH]c2c1	none (no result: ALR H2O2 inh)
O=c1c2cc(F)ccc2sn1-c1ccccc1	APOBEC3G inh 85.6 (no result: PHOSPHO1 block) | A3G conf 88.2 | UDG ctr A3G inactive
C[C@H](CO)N1C[C@H](C)[C@H](CN(C)C(=O)Nc2cccc(F)c2)Oc2cc(Br)ccc2S1(=O)=O	none (no result: ALR H2O2 inh, APOBEC3G inh, A3A deaminase, PHOSPHO1 block, aDG glyco up)
Cc1ccc(C(=O)c2c(NC(=O)CSc3nnc(N)s3)sc3c2CCCC3)cc1	APOBEC3G inh 45 | A3G conf inactive
N/C(=N\c1nc(CSc2nnnn2-c2ccccc2)cc(=O)[nH]1)Nc1ccccc1	none (no result: ALR H2O2 inh, aDG glyco up)
Cc1n[nH]c(=S)n1/N=C/c1c(O)ccc2ccccc12	APOBEC3G inh 45.8 | A3G conf 84.9 | UDG ctr A3G inactive
COc1ccc(N2CCN(CC(=O)NC(=O)NCc3ccco3)CC2)cc1	none
CSS(=O)(=O)c1cccc2cccnc12	APOBEC3G inh 78 | A3G conf 77 | UDG ctr A3G inactive
Clc1ccc(Cl)c(-c2nn3c(COc4ccccc4)nnc3s2)c1	APOBEC3G inh 45.9 | A3G conf 51.0 | UDG ctr A3G inactive
Cc1nn(CCC(=O)NNC(=O)Nc2ccc(F)cc2)c(C)c1[N+](=O)[O-]	none (no result: ALR H2O2 inh, APOBEC3G inh, A3A deaminase, PHOSPHO1 block, aDG glyco up)
Cc1cc(C)c2[nH]c(=S)cc(C)c2c1	APOBEC3G inh 72.7, PHOSPHO1 block 104.3 | A3G conf active | UDG ctr A3G inactive
CC1(C(=O)NS(=O)(=O)c2ccc(F)cc2F)CCN1C(=O)Cc1ccccc1Cl (configuration not stated)	none (no result: ALR H2O2 inh, APOBEC3G inh, A3A deaminase, PHOSPHO1 block)
COc1cccc(/C=N/NC(=O)C(C)Sc2ccccc2)c1 (configuration not stated)	none
O=c1[nH]c(SCc2ccccc2[N+](=O)[O-])nc2nc[nH]c12	APOBEC3G inh 61 | A3G conf inactive | UDG ctr A3G inactive
O=C(Nc1cc(Cl)cc(Cl)c1)c1ccno1	none (no result: ALR H2O2 inh)
COc1cccc(CC(=O)NCC2CCN(C(=O)C(=O)c3cccs3)CC2)c1	none (no result: ALR H2O2 inh, APOBEC3G inh, A3A deaminase, PHOSPHO1 block, aDG glyco up)
CCOC1=C2[C@@H](CN(S(=O)(=O)c3ccc(C)cc3)[C@H]2c2ccccc2Cl)[C@H]2C(=O)N(C)C(=O)[C@H]2C1	none (no result: ALR H2O2 inh, APOBEC3G inh, A3A deaminase, PHOSPHO1 block)
O=C(CN1CCN(c2ccc(O)cc2)CC1)Nc1ccc2c(c1)OCCO2	ALR H2O2 inh 77.7, APOBEC3G inh 61.7 | A3G conf inactive
COc1cccc(Nc2n[nH]c(=S)s2)c1	APOBEC3G inh 58.3 | A3G conf 62.6 | UDG ctr A3G inactive
N/C(=N\c1nc2ccccc2o1)NC(=O)c1ccccc1	APOBEC3G inh 61.2 | A3G conf inactive | UDG ctr A3G inactive
O=C(CC1SCCNC1=O)NCc1ccccc1 (configuration not stated)	none (no result: ALR H2O2 inh, APOBEC3G inh, A3A deaminase, PHOSPHO1 block)
Cc1ccccc1-n1sc2cc(F)ccc2c1=O	APOBEC3G inh 75 (no result: ALR H2O2 inh) | A3G conf 81 | UDG ctr A3G inactive
Cc1ccccc1NC(=O)C1CCN(S(=O)(=O)c2cccs2)CC1	none
Cc1ccc(-c2cc(C(=O)Nc3cccnc3)c3ccccc3n2)o1	APOBEC3G inh 49.6 | A3G conf 36.3 | UDG ctr A3G inactive
S=c1cnc2ccccc2[nH]1	APOBEC3G inh 62 | A3G conf 84 | UDG ctr A3G inactive
Cc1ccc(NNC(=O)c2ccno2)cc1C	ALR H2O2 inh 98.4, APOBEC3G inh 42.3 | A3G conf 39.1 | UDG ctr A3G inactive
CCN(C(=O)COC(=O)c1ccc(Sc2ncn[nH]2)c([N+](=O)[O-])c1)c1ccccc1	none (no result: ALR H2O2 inh, APOBEC3G inh, A3A deaminase, PHOSPHO1 block, aDG glyco up)
O=C(c1ccc(F)cc1)N1CCOCC1	none
COCCCNC(=S)N(CCCO)Cc1cc2cc3c(cc2[nH]c1=O)OCO3	APOBEC3G inh 48.2 | A3G conf inactive | UDG ctr A3G inactive
CCCCCCCCCn1ccc(=N)cc1	none
COc1cc(C(=S)N2CCN(C(c3ccccc3)c3ccccc3)CC2)cc(OC)c1O	APOBEC3G inh 43 (no result: PHOSPHO1 block) | A3G conf inactive | UDG ctr A3G inactive
Cc1noc(NS(=O)(=O)c2ccc(NC(=O)CSc3nc4ccccc4[nH]3)cc2)c1C	none
Cc1ccccc1NP1(=O)OCCCN1Cc1ccccc1Cl (configuration not stated)	none (no result: ALR H2O2 inh, APOBEC3G inh, A3A deaminase, PHOSPHO1 block)
O=[N+]([O-])c1c(Nc2ccccn2)cc(Cl)c2nonc12	APOBEC3G inh 45 | A3G conf 60
Cc1cc(-c2n[nH]c(=S)n2-c2ccc(F)cc2)nn1C	APOBEC3G inh 62.6 | A3G conf 59.9 | UDG ctr A3G inactive
CN(C)S(=O)(=O)c1cccc(-n2sc3ccccc3c2=O)c1	APOBEC3G inh 85.3 (no result: ALR H2O2 inh) | A3G conf 93.4 | UDG ctr A3G inactive
O=C(Nc1nc2ncccn2c1-c1ccc(F)cc1)C1CC1	none (no result: ALR H2O2 inh, APOBEC3G inh, A3A deaminase, PHOSPHO1 block, aDG glyco up)
O=S(=O)(c1ccc(=S)[nH]c1)N1CCOCC1	APOBEC3G inh 44 (no result: PHOSPHO1 block) | A3G conf 73 | UDG ctr A3G inactive
Nc1nc(SCC(=O)Nc2cccc(F)c2)n[nH]1	none (no result: PHOSPHO1 block)
Cc1ccc(NC(=O)C2CCN(c3nc(C)cc(C)n3)CC2)cc1	APOBEC3G inh 48 | A3G conf inactive | UDG ctr A3G inactive
S=c1[nH]nc(-c2ccccn2)n1/N=C/c1c(Cl)cccc1Cl	APOBEC3G inh 70.7 (no result: ALR H2O2 inh) | A3G conf 92.8 | UDG ctr A3G inactive
COc1cc(/C=N/n2c(-c3cc(C)[nH]n3)n[nH]c2=S)cc(OC)c1OC	APOBEC3G inh 47 | A3G conf 76 | UDG ctr A3G inactive
O=[N+]([O-])c1cccc(OC[C@@H](O)CN2CCC(C(O)(c3ccccc3)c3ccccc3)CC2)c1	none (no result: ALR H2O2 inh, APOBEC3G inh, A3A deaminase, PHOSPHO1 block, aDG glyco up)
COc1ccccc1NC(=O)Nc1nc(CC(=O)NC2CCCC2)cs1	none (no result: PHOSPHO1 block)
Cn1ccnc1C(=O)O[C@@H]1CCC[C@@]2(C(=O)N(Cc3ccccc3)c3ccccc32)[C@H]1NC(=O)CCc1ccccc1	none (no result: ALR H2O2 inh, APOBEC3G inh, A3A deaminase, PHOSPHO1 block, aDG glyco up)
CC(=O)c1ccc(NC(=O)NC2CCCCN(Cc3ccc(Cl)cc3)C2=O)cc1 (configuration not stated)	none (no result: ALR H2O2 inh, APOBEC3G inh, A3A deaminase, PHOSPHO1 block, aDG glyco up)
S=c1[nH]nc(-c2ccccn2)n1/N=C/c1ccc(Cl)cc1	APOBEC3G inh 49.7 | A3G conf 82.1 | UDG ctr A3G inactive
O=c1c2ccccc2sn1-c1ccccc1	APOBEC3G inh 87 | A3G conf 91 | UDG ctr A3G inactive
OCCCNC(=S)Nc1ccc(Oc2ccccc2)cc1	none (no result: ALR H2O2 inh)
CCN(CC)C(=O)CC[C@H]1CC[C@]2(CCCN(Cc3ccccn3)C2)O1	none (no result: ALR H2O2 inh, APOBEC3G inh, A3A deaminase, PHOSPHO1 block, aDG glyco up)
COc1cccc(Oc2cn[nH]c2-c2ccc(OC)cc2O)c1	none
CCCCCCNC(=O)N[C@@H](C(=O)NCCC[C@H]1CN2C(=NC[C@@H]2Cc2ccccc2)N1CCc1cccc(OC)c1)C(C)C	APOBEC3G inh 54 (no result: rCAG binder, aDG glyco up) | A3G conf 32
CC(C)CNS(=O)(=O)CC1NCc2ccccc21 (configuration not stated)	none (no result: ALR H2O2 inh, APOBEC3G inh, A3A deaminase, PHOSPHO1 block, aDG glyco up)
CC[n+]1c(C)sc2sc3ccccc3c21	APOBEC3G inh 55 (no result: rCAG binder, aDG glyco up) | A3G conf 67

Screens: PubChem, several laboratories
